Screening results from PubChem.
The list is not random: actives were taken first. Their share in the collection is about 18%.
IL-1B inflam inh: inflammasome signaling inhibition, IL-1 beta readout | THP-1 LPS/ATP IL-1B secretion, AlphaLISA, 16 h; active compounds read low | activity change, % at 57.5 µM | actives 4.7% (n = 360,000) | AID 743279; in the data active = activity change below about -50%; inconclusive = mostly about -30% to -49%; also: % is scaled to controls: 0 for no effect and ±100 for the full control effect
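THP-1 cells pretreated 1 hr with compounds (up to 57.5 uM final), then stimulated with LPS (250 ng/mL final) plus ATP (1.25 mM final); secreted IL-1B measured by AlphaLISA after 16 hr, decreased signal indicating inhibition.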
HepG2 viability: counter-screen for TGF-b inhibitors: cytotoxicity in HepG2 cells; AID 588856; actives 0.76% (n = 410,000); HepG2 CAGA-GFP viability, ATP luminescence, 18 h; Potency, µM (top dose mostly 46.1 µM), without a hit: top-dose activity change, negative = cytotoxicity, hits mostly cytotoxic; also: potency is read from the fitted curve at half-maximal effect
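CellTiter-Glo luminescence gave cytotoxicity after 18 hours at 37 degrees C. The cells were HepG2 CAGA-GFP in 1% FBS DMEM, stimulated with 500 pg/mL TGF-beta after compound addition. %Activity was normalised to no-cell wells (complete cell-killing) and DMSO (no toxicity), and curves were fitted and classified.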
TDP1 block: blocks human tyrosyl-DNA phosphodiesterase 1. recombinant TDP1, AlphaScreen DNA substrate cleavage. Potency, µM (titrated, usually from 130 µM), inactives show top-dose activity change, negative = inhibition, usual class: inhibitors. Q9NUW8. actives 0.28% (n = 350,000); also: potency is read from the fitted curve at half-maximal effect; % is scaled to controls: 0 for no effect and ±100 for the full control effect; nearly all actives have a fitted effect of over 40% in size
Target sequence (Q9NUW8 whole entry, looked up): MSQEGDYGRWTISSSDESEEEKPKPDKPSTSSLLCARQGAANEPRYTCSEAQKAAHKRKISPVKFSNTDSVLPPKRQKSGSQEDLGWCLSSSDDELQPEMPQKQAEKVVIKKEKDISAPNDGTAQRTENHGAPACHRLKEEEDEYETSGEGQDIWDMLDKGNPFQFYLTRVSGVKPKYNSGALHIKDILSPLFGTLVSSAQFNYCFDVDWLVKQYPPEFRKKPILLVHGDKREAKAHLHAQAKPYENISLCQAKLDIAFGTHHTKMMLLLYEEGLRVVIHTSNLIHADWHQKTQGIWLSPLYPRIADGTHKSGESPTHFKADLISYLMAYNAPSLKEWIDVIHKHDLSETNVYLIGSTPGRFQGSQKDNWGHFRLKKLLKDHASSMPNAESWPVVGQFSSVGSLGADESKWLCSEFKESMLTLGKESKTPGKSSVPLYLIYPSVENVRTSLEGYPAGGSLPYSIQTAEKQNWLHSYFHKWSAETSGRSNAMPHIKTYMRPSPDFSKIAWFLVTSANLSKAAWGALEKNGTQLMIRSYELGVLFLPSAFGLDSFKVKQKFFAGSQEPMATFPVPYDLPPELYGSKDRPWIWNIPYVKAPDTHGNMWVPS
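Enzyme-compound mixtures sat 15 min at room temperature, followed by a 5 min reaction with 15 nM final substrate and 10 min with AlphaScreen beads. Recombinant human Tdp1 was used at 1 nM final.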
TDP1 cell noCPT: qHTS for Inhibitors of human tyrosyl-DNA phosphodiesterase 1 (TDP1): qHTS in cells in absence of CPT | DT40 Tdp1-/- hTDP1 cells, no CPT, ATP luminescence, 48 h | Potency, µM (highest dose often 46.2 µM), without a hit: top-dose activity change, negative = growth inhibition, actives largely listed as inhibitors | actives 15% (n = 420,000); also: potency is read from the fitted curve at half-maximal effect; % is scaled to controls: 0 for no effect and ±100 for the full control effect; nearly all actives have a fitted effect of over 55% in size
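Luminescent ATP content (CellTiter-Glo) served as the growth readout. Knockout chicken DT40 cells expressing human TDP1 were exposed to compounds without camptothecin for a minimum 48 hr at 37 °C.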
TGFb SMAD3 inh: inhibitors of TGF-b signaling; HepG2 CAGA-GFP TGF-b/SMAD3 reporter, GFP fluorescence, 18 h; TGF-beta stimulated, 500 pg/mL final; Potency, µM (titrated, usually from 46.1 µM), for inactives: top-dose activity, negative = inhibition, usual class: inhibitors; actives 1.2% (n = 410,000); AID 588855; also: potency is read from the fitted curve at half-maximal effect; % is scaled to controls: 0 for no effect and ±100 for the full control effect; nearly all actives have a fitted effect of over 65% in size
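First, reporter cells (HEPG2 CAGA-GFP) rested 2 h at 37 degrees C. Next, compounds were pinned in and TGF-beta added to 500 pg/mL final. After 18 h, GFP was imaged per cell and summed per well.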
DT40 TDP1 CPT: growth inhibition of DT40 Tdp1-/-;hTDP1 cells with camptothecin (screen for TDP1 inhibitors); chicken DT40 Tdp1-/-;hTDP1 cells + 20 nM CPT, ATP luminescence, 48 h; Potency, µM (doses to about 46.2 µM), without a hit: at the top dose activity change, negative = growth inhibition, most hits filed as inhibitors; actives 12% (n = 420,000); AID 686979; also: potency is read from the fitted curve at half-maximal effect; % is scaled to controls: 0 for no effect and ±100 for the full control effect; nearly all actives have a fitted effect of over 55% in size
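Chicken DT40 Tdp1-/- cells stably complemented with human TDP1 were seeded at 400 cells/well in medium containing 20 nM camptothecin, exposed to pin-transferred compounds, and grown at 37 °C for at least 48 hr. Viability was read as ATP luminescence.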
Active calls of the source: *; ? = inconclusive; · = no result given; [ ] = remark or other dose. Unless noted, calls follow the shape of the dose curve; as a rule, active = well fitted curve in the direction sought with a large enough effect; inconclusive = small, poorly fitted or top-dose-only effect, or another doubt; inactive = no such curve, though single readings can be large; an effect the other way counts as inactive or inconclusive.

SMILES	IL-1B inflam inh	HepG2 viability	TDP1 block	TDP1 cell noCPT	TGFb SMAD3 inh	DT40 TDP1 CPT
CC(C)C[C@H]1CN([C@@H](CC(C)C)CN2CCCC2CN2C(=S)NC[C@@H]2Cc2ccc(O)cc2)C(=S)N1CCc1ccccc1 (some centres not stated)	-6	-2%	·	?	?	?
O=C(N/N=C/C=C\c1ccccc1[N+](=O)[O-])c1ccccn1	0	-13%	9%	-26%	0%	?
COC(=O)c1ccccc1N=Nc1c(N)n[nH]c1N	-60*	-5%	-11%	-19%	?	-1%
O=C(Nc1ccc(Br)cn1)c1cccc2ccccc12	-9	-14%	·	2.1µM*	0%	2.1µM*
O=c1[nH]c2ccc(NCc3ccc(-c4ccc(Br)cc4)o3)cc2[nH]1	·	-14%	5%	-20%	-5%	-11%
COc1ccc(-c2nc(CNC(=O)NC3CCCCC3)c(C)o2)cc1	·	5%	-6%	?	19%	?
O=C(COC(=O)CN1C(=O)NC2(CCCC2)C1=O)NCc1ccc(Cl)cc1Cl	-15	-6%	1%	5%	-5%	14%
CCc1ccc(N=C2NC(=O)/C(=C/c3ccc(OCC(=O)O)c(OC)c3)S2)cc1	10	1%	·	-8%	2%	-6%
Cc1cc(O)c(C(=O)/C=C/c2ccccc2)c(=O)o1	-5	2%	·	?	-29%	?
CCOc1ccc(OCCSc2nc(C)cc(=O)[nH]2)cc1	15	-1%	3%	21µM*	13%	12µM*
COc1cc(NC(=O)C2CCN(S(=O)(=O)c3cccs3)CC2)cc(OC)c1	-14	-4%	·	?	4%	18µM*
CC(=O)N1CCc2c(sc3c2c(=O)n(Cc2ccccc2)c(=O)n3Cc2cc(C)ccc2C)C1	·	-1%	1%	21µM*	?	16µM*
COc1ccc(C(C)(O)c2nc(-c3cncnc3)cs2)cc1 (configuration not stated)	42	-8%	·	-19%	-10%	-13%
CN(/N=C/c1cc(Br)cc(Br)c1O)c1ccccc1	7	-13%	·	3%	-10%	2%
Cc1ccccc1Oc1ccc2c(c1)[C@@H]1C[C@H]3[C@@H](C(=O)N1CC2)[C@H](C)ON3C	57	-30%	·	23µM*	?	16µM*
COc1ccccc1CCC(=O)Nc1nc2ccccc2[nH]1	-1	4%	3%	4.1µM*	-6%	5.8µM*
COc1cc(CNCc2cc(OC)ccc2OC)cc(OC)c1	-57*	-9%	·	-26%	-12%	?
COc1cccc(-c2cncnc2NCc2cccnc2)c1	·	·	·	-26%	·	-10%
COc1ccc(C(CNC(=O)Cc2ccccc2F)N2CCCCC2)cc1 (configuration not stated)	6	8%	5%	-7%	-1%	6%
Cc1cc(C)c2c3c(sc2n1)C(=O)N(c1ccccc1)CC(=O)N3	3	11%	2%	-15%	-4%	8%
Cc1c(C(=O)NC2CCCCC2)sc2nc3ccc(N)cc3n12	·	·	12%	·	·	·
COc1ccccc1OCCNC(=O)c1cc(C2CC2)nc2c1cnn2C(C)C	2	-17%	-4%	?	5%	?
CC(C)C[C@@H]1COc2cc(N3CC[C@H](O)C3)ccc2S(=O)(=O)N1	50	·	·	-5%	·	-8%
COc1ccc(C2C=C(c3ccccc3)Nc3nc(NC(=O)/C=C/c4ccc(Cl)cc4)nn32)cc1 (configuration not stated)	·	-37%	11%	12µM*	4%	15µM*
CSc1cccc(NC(=O)CN(C)S(=O)(=O)c2ccc3c(c2)CCCN3C(C)=O)c1	·	-23%	2%	26µM*	-1%	?
SMILES	IL-1B inflam inh	HepG2 viability	TDP1 block	TDP1 cell noCPT	TGFb SMAD3 inh	DT40 TDP1 CPT
CN(C)CCNC(=O)C1(C)Cc2c(-c3cccc(C(F)(F)F)c3)ccnc2O1 (configuration not stated)	0	-31%	·	6.5µM*	-1%	-73%
CCOC(=O)c1ccc(N2C(=O)c3n[nH]c(-c4ccco4)c3C2c2ccc(C)cc2)cc1 (configuration not stated)	·	16µM*	7%	10µM*	?	26µM*
O=S(=O)(Nc1ncnc2sc3c(c12)CCC3)c1ccc(Cl)s1	41	-26%	-3%	13µM*	?	?
CCC(C)(C)C1CCc2[nH]nc(C(=O)NC3CCCCC3)c2C1 (configuration not stated)	13	13%	-4%	?	-8%	12µM*
COc1ccc(-c2nc3ccccc3s2)cc1NC(=O)c1ccc(F)cc1	·	-22%	3%	?	1%	?
COc1ccc(NC(=O)N2CC[C@@]3(CCCN(C(=O)c4cnccn4)C3)C2)cc1	·	·	·	-14%	·	-3%
CC1CCCCN1C(=S)NC(=O)c1cccs1 (configuration not stated)	10	-15%	·	16µM*	-18%	?
CCCN(CCC)CC(O)Cn1cc(/C=C/C(=O)c2ccc(OCC)cc2)c2ccccc21 (configuration not stated)	·	13µM*	8%	5.2µM*	?	5.8µM*
Fc1ccc2cc(-c3ccccc3)ncc2c1	52	-12%	1%	-9%	-13%	?
O=C(Cc1cccc2ccccc12)NN=Cc1ccc2c(c1)CCC2	1	5%	·	21µM*	-3%	?
C#CCOCCOCCOCCNc1nc(N2CCN(C(=O)CCCCCCCCCCNC(=O)[C@@H](CCC(=O)O)n3cc(CCCCCN)nn3)CC2)nc(N2CCN(C(=O)CCCCCCCCCCNC(=O)[C@H]([C@@H](C)CC)n3cc(CCCCCN)nn3)CC2)n1	-95*	-66%	9%	?	?	-6%
C[C@@H]1CN([C@H](C)CO)C(=O)c2cc(NC(=O)Nc3ccc(F)cc3)ccc2O[C@@H](C)CCCCO[C@H]1CN(C)S(=O)(=O)c1cccs1	?	-20%	·	26µM*	-14%	?
COc1ccc(S(=O)(=O)n2nc(C)c(S(=O)(=O)N3CCCCCC3)c2C)cc1C	·	3%	-2%	7%	0%	8%
OCC1O[C@@H](OC2C(O)C(CO)O[C@@]2(CO)O[C@@H]2OC(CO)C(O)C(O)C2O)C(O)C(O)C1O (some centres not stated)	·	·	7%	-8%	·	-2%
CC(C)Nc1ccc(Nc2ccnc3cc4ccccc4cc23)cc1	-107*	11µM*	11%	7.3µM*	?	8.2µM*
